{"source": "PubChem BioAssay (NCI)", "note": "Compounds without any hit were thinned out: in the full panel of roughly 83,000, 20% have a hit.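 Single-dose data. Exposure time 48 hours. Values below 10 considered active.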 Values without a mark were called inactive. Active and inactive are the calls of the source.", "data": [{"tested_on": "MDA-MB-468 breast", "test": "NCI-60 one-dose screen, 48 h (100 = growth as untreated, 0 = no growth, -100 = all killed)", "conditions": "10 µM unless noted", "values": [{"smiles": "O=C(CCN1CCCC1)Nc1ccc2c(NCCc3ccccc3)c3ccccc3nc2c1", "growth": "-40.8% (active)"}, {"smiles": "COCCn1cc(-c2nc(-c3cn(CCOC)c4ncccc34)cs2)c2cc(F)ccc21", "growth": "-10.9% (active)"}, {"smiles": "OCCNCCCOc1ccc2ncnc(Nc3ccc(Oc4cccc(C(F)(F)F)c4)c(Cl)c3)c2c1", "growth": "-64.6% (active)"}, {"smiles": "C[C@]12CC[C@H](O)CC1=CC[C@@H]1[C@@H]2CC[C@]2(C)C(c3cccnc3)=CC[C@@H]12", "growth": "15.2%"}, {"smiles": "Cc1ccc(NC(=O)c2sc3nc(C)c(C(O)c4ccccc4)cc3c2N)cc1", "note": "(stereo unspecified)", "growth": "18.6%"}, {"smiles": "O=C(CCc1nnco1)c1nc2ccc([N+](=O)[O-])cc2[nH]1", "growth": "113%"}, {"smiles": "FC(F)(F)c1ccc2c(c1)n1cnnc1c1nncn21", "growth": "105%"}, {"smiles": "CC1=CC(c2ccco2)=C2C(N)=NNC2N1", "note": "(stereo unspecified)", "growth": "104%"}, {"smiles": "COc1cccc(-c2nn(-c3ccccc3)cc2-c2ccnc(NCCCNS(=O)(=O)c3cccc(F)c3)c2)c1", "growth": "-10.1% (active)"}, {"smiles": "c1ccc2[nH]c(-c3ccc(-c4nccc5c4[nH]c4ccccc45)cc3)nc2c1", "growth": "44.8%"}, {"smiles": "NC(=O)[C@@H]1CC2CCC1C2", "note": "(stereo partly specified)", "growth": "99.4%"}, {"smiles": "O=C(CSc1nnc(-c2cccs2)n1-c1ccccc1)Nc1ccccc1", "growth": "49.1%"}, {"smiles": "O=C(CC(NC(=O)OCc1ccccc1)C(=O)OCc1ccccc1)OCc1ccccc1", "note": "(stereo unspecified)", "growth": "112%"}, {"smiles": "CCOC(=O)CC(=O)c1c(C)cc(C)cc1C", "growth": "98.6%"}, {"smiles": "Fc1cc2[nH]ncc2c2c3c(c(-c4cn[nH]c4C(F)(F)F)nc12)CCCC3", "growth": "-20.3% (active)"}, {"smiles": "COc1ccc(-c2cn3c(ccc4ccccc43)n2)cc1", "growth": "108%"}, {"smiles": "C#CCn1cc(/C=N/Nc2nc(-c3ccc(Br)cc3)cs2)c2ccccc21", "growth": "105%"}, {"smiles": "CN(C)C1CCN(C(=O)c2ccc(NC(=O)Nc3ccc(-c4nc(N5CCOCC5)nc(N5CCOCC5)n4)cc3)cc2)CC1", "growth": "-49.1% [2.5 µM] (active)"}, {"smiles": "COc1ccc(-c2nc(SCCC(C)C)nc(N/N=C(/C)c3ccc(C)cc3)c2C#N)cc1", "growth": "105%"}, {"smiles": "COc1cccc(-c2nn(-c3ccccc3)cc2-c2ccnc(NCCNS(=O)(=O)c3cccc(F)c3)c2)c1", "growth": "15.8%"}, {"smiles": "CC(=O)OC[C@]12CC[C@@H](c3cn(Cc4ccc(Cn5cc([C@@H]6CC[C@]7(COC(C)=O)CC[C@]8(C)[C@H](CC[C@@H]9[C@@]%10(C)CC[C@H](OC(C)=O)C(C)(C)[C@@H]%10CC[C@]98C)[C@@H]67)nn5)cc4)nn3)[C@@H]1[C@H]1CC[C@@H]3[C@@]4(C)CC[C@H](OC(C)=O)C(C)(C)[C@@H]4CC[C@@]3(C)[C@]1(C)CC2", "growth": "102%"}, {"smiles": "N#CC1C(=N)Cc2ccccc2-c2ccccc21", "note": "(stereo unspecified)", "growth": "9.26% (active)"}, {"smiles": "CC(C)CSc1nc(NN)c(C#N)c(-c2ccc(F)cc2)n1", "growth": "85.2%"}, {"smiles": "CCN(CC)CC(O)Cc1ccc(OC)cc1", "note": "(stereo unspecified)", "growth": "97.9%"}, {"smiles": "CN(C)CCn1c2ccc(Br)cc2c2nc3ccccc3nc21", "growth": "13%"}, {"smiles": "COC(=O)Nc1ccc(-c2nc(-c3cccc(O)c3)c(-c3ccnc(Br)c3)[nH]2)cc1", "growth": "25.6%"}, {"smiles": "COc1ccc(Nc2cc(NC(=O)CNc3cc(OC)c(Cl)c(OC)c3Cl)ncn2)cc1", "growth": "80.8%"}, {"smiles": "Cc1cc([C@@H](C)Nc2ccccc2C(=O)O)c2nc(N3CCOCC3)cc(=O)n2c1", "growth": "9.76% (active)"}, {"smiles": "CC1(C)CC[C@]2(C(=O)N3CCNCC3)CC[C@]3(C)C(=CC[C@@H]4[C@@]5(C)CCC(=O)C(C)(C)[C@@H]5CC[C@]43C)[C@@H]2C1", "growth": "105%"}, {"smiles": "COc1nc(OC)nc(-c2cc(C(=O)c3ccc(Br)cc3)n3cc(C)cc(C)c23)n1", "growth": "51%"}, {"smiles": "CC(C)(C)C1=CC(=O)C(C(C)(C)C)=CC1=O", "growth": "96.7%"}, {"smiles": "Cc1nn(CCO)c(C)c1N=[N+]([O-])c1c(C)nn(CCO)c1C", "growth": "-59% (active)"}, {"smiles": "CC1=C/C(O)CC(=O)Cc2nc(co2)C(=O)N2CCC=C2C(=O)OC(C(C)C)C(C)/C=C\\C(=O)NC/C=C\\1", "note": "(stereo unspecified)", "growth": "54.5%"}, {"smiles": "CCCCC1(CC)COC(CCC)OC1", "note": "(stereo unspecified)", "growth": "99.7%"}, {"smiles": "O=C1CCC(N2Cc3c(C#CCCCNC(=O)c4cc5c(o4)C(=O)c4ccccc4C5=O)cccc3C2=O)C(=O)N1", "note": "(stereo unspecified)", "growth": "-47.1% (active)"}, {"smiles": "CN1CCC(c2ccccc2)(c2ccccc2)C(=O)C1", "growth": "-11.8% (active)"}]}]}
